Assay results as given in PubChem BioAssay (NCI).
This is part of a sample that, as a whole, favours compounds with a hit. Of some 83,000 tested, about 20% had one in any assay.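 Testing used 96-well plates and a 48-hour single-concentration exposure. Example: -40 means 40% of the starting cells died.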 Calls of active or inactive are those of the source. How the source made its calls: active means growth percent below 10; inactive means the rest.

Key:
Test in all cases: NCI-60 one-dose screen, 48 h (100 = growth as untreated, 0 = no growth, -100 = all killed)
Conditions in all cases: 10 µM unless noted
[1] = system: DU-145 prostate
[2] = system: K-562 leukemia
[3] = system: MALME-3M melanoma
[4] = system: MDA-MB-231 breast
[5] = system: RXF 393 renal
[6] = system: SF-268 CNS
[7] = system: SF-295 CNS
[8] = system: SF-539 CNS
[9] = system: UACC-257 melanoma
[10] = system: M14 melanoma
[11] = system: HCT-15 colon
[12] = system: HT29 colon
[13] = system: SNB-19 CNS
[14] = system: U251 CNS
[15] = system: PC-3 prostate
[16] = system: SK-MEL-5 melanoma
[17] = system: UACC-62 melanoma
[18] = system: LOX IMVI melanoma
[19] = system: SK-MEL-28 melanoma

Measured: growth

NC1=C(/C(N)=N/O)C(c2ccccc2)c2ccc3ccccc3c2O1 (centres undefined)
active: [1] 9% | [4] 8.69% | [5] -14.1% | [7] -0.153% | [8] -32.4% | [11] 5.04% | [12] 6.2% | [16] -44.5%
inactive: [2] 13.2% | [3] 46.4% | [6] 33% | [9] 46.7% | [10] 11.7% | [13] 24.8% | [14] 19.6% | [15] 20.4% | [17] 19.8% | [18] 22.7% | [19] 49.8%

CCCCOc1ccc(/C=C2/SC(N3CCOCC3)=NC2=O)cc1OCC
inactive: [1] 99.4% | [2] 86.4% | [3] 93.1% | [4] 83.8% | [5] 94.6% | [6] 99.2% | [7] 100% | [8] 86.4% | [9] 108% | [10] 91.8% | [11] 98.6% | [12] 104% | [13] 90.8% | [14] 95.2% | [15] 87.1% | [16] 98.7% | [17] 88.6% | [18] 89.1% | [19] 97.4%

Cc1nc2c3c(ncn2n1)Oc1c(c(=O)[nH]c2ccccc12)C3c1ccc(Cl)cc1 (centres undefined)
inactive: [1] 112% | [2] 94.3% | [3] 105% | [4] 87.9% | [5] 113% | [6] 85.7% | [7] 96.2% | [8] 93.4% | [9] 105% | [10] 105% | [11] 99.6% | [12] 102% | [13] 92% | [14] 94.1% | [15] 83.4% | [16] 94.8% | [17] 90.6% | [18] 91.1% | [19] 110%

Cc1ccc(C(=O)NCCCNc2nccc(-n3ccc4cccnc43)n2)cc1
inactive: [1] 96.5% | [2] 92.1% | [3] 111% | [4] 104% | [5] 102% | [6] 94.7% | [7] 96% | [8] 99.2% | [9] 107% | [10] 102% | [11] 102% | [12] 106% | [13] 90.6% | [14] 93.2% | [15] 97.8% | [16] 99.5% | [17] 102% | [18] 97% | [19] 106%

O=C1c2ccccc2-c2ccccc2C1(Cl)Cl
active: [1] -90.6% | [2] -15.4% | [3] -99.4% | [4] -27.5% | [5] -95.6% | [6] -83.8% | [7] -91% | [8] -94.8% | [9] -93% | [10] -69.6% | [11] -60.2% | [12] -38.4% | [13] -83.5% | [14] -90.1% | [15] -29.5% | [16] -95.5% | [17] -83.4% | [18] -31.8%

O=C1NN(C(=O)c2ccc(Cl)cc2)C(c2ccccc2)=N/C1=C\c1ccc(F)cc1
inactive: [1] 112% | [2] 83.2% | [3] 85.6% | [4] 68% | [5] 84.2% | [6] 105% | [7] 72.9% | [8] 84.8% | [9] 102% | [10] 86.2% | [11] 72.4% | [12] 97.4% | [13] 78.8% | [14] 40.1% | [15] 81.4% | [16] 88.1% | [17] 74% | [18] 88.3% | [19] 107%

Nc1ccc(C(=O)CSc2nc3ccccc3[nH]2)cc1
inactive: [1] 103% | [2] 103% | [3] 107% | [4] 105% | [5] 110% | [6] 99.4% | [7] 98.1% | [8] 104% | [9] 107% | [10] 108% | [11] 99.6% | [12] 110% | [13] 102% | [14] 96.9% | [15] 104% | [16] 97.9% | [17] 90.6% | [18] 106% | [19] 116%

COc1ccc(-c2cnoc2-c2ccc(OC)cc2O)cc1
inactive: [1] 30.9% | [2] 25% | [3] 41.1% | [4] 45.8% | [5] 23.9% | [6] 39.9% | [7] 26.9% | [8] 19.7% | [9] 56.7% | [10] 14.9% | [11] 26.7% | [12] 24.1% | [13] 42.4% | [14] 25.6% | [15] 53.2% | [16] 15.8% | [17] 28.9% | [18] 41.2% | [19] 45%

O=[N+]([O-])c1cc(Cl)c2[nH]c3c(Cl)cc([N+](=O)[O-])cc3c2c1
active: [2] 3.44% | [3] -16.5% | [4] -30.3% | [7] -35.5% | [9] -52.2% | [12] -38.3% | [14] -22.7% | [15] 4.26% | [16] -60.7% | [17] 9.86% | [18] 6.56%
inactive: [1] 22.9% | [5] 12.4% | [6] 12.9% | [8] 23.8% | [10] 16.3% | [11] 11.3% | [13] 15.9%

COc1ccc(/C=C2/C(=O)NC(SCC(=O)N3CCN(c4cc5c(cc4F)c(=O)c(C(=O)O)cn5C4CC4)CC3)=NC2N)cc1OC (centres undefined)
inactive: [1] 104% | [2] 107% | [3] 108% | [4] 106% | [5] 109% | [6] 96.8% | [7] 93.9% | [8] 101% | [9] 108% | [10] 106% | [11] 98.9% | [12] 112% | [13] 102% | [14] 102% | [15] 99.2% | [16] 104% | [17] 102% | [18] 103% | [19] 105%

COc1ccc(C2C(C#N)=C(N)Oc3c2ccc2ccccc32)cc1 (centres undefined)
inactive: [1] 78.4% | [2] 19.6% | [3] 47.9% | [4] 31.2% | [5] 36.5% | [6] 50.5% | [7] 24.2% | [8] 25.6% | [9] 75.1% | [10] 30.2% | [11] 28.3% | [12] 34.1% | [13] 46.7% | [14] 35.4% | [15] 39.9% | [16] 31.2% | [17] 23.6% | [18] 27.1% | [19] 52.2%

CCc1ccc(-c2ccc(=O)n(-c3ccc(S(N)(=O)=O)cc3)n2)cc1
active: [5] -31.8%
inactive: [1] 59.6% | [2] 11% | [3] 35.6% | [4] 66.8% | [6] 42.1% | [7] 18.4% | [8] 43.6% | [9] 22.3% | [10] 17.7% | [11] 29.7% | [12] 11.8% | [13] 57.6% | [14] 35% | [15] 35% | [16] 12.9% | [17] 38.5% | [18] 55.1% | [19] 49.4%

COc1cc(/C(C#N)=C/c2ccc3c(c2OC)OCO3)cc2c1OCO2
active: [5] -14.3% | [7] 6% | [8] 4.21% | [10] -3.69% | [12] 0.067%
inactive: [1] 11.2% | [2] 20.9% | [3] 37.1% | [4] 29.7% | [6] 47.1% | [9] 62.2% | [11] 33% | [13] 31.2% | [14] 18.9% | [15] 40.8% | [16] 36.9% | [17] 18.5% | [18] 24.2% | [19] 45.7%

Oc1ccc2cc(Br)ccc2c1-c1c(O)ccc2cc(Br)ccc12
inactive: [1] 78.2% | [2] 54% | [3] 97.9% | [4] 50.1% | [5] 59.8% | [6] 53.8% | [7] 76.5% | [8] 82% | [9] 82.6% | [10] 58.9% | [11] 67.7% | [12] 11.2% | [13] 78.3% | [14] 65% | [15] 42.1% | [16] 72.8% | [17] 61.4% | [18] 61.8% | [19] 65.5%

N/C(=N\C(N)=N\c1nc2ccccc2s1)c1cccc(Br)c1
inactive: [1] 99.1% | [2] 73.6% | [3] 101% | [4] 73.4% | [5] 95.5% | [6] 101% | [7] 76% | [8] 98.6% | [9] 103% | [10] 82% | [11] 44.2% | [12] 104% | [13] 90.9% | [14] 38.3% | [15] 63.2% | [16] 94.6% | [17] 84.7% | [18] 33.2% | [19] 94.5%

COc1cccc(CC(C)=C(c2ccc(OCCN(C)C)cc2)c2ccc(OCCN(C)C)cc2)c1
active: [2] -61.4% | [3] -93% | [4] -75.4% | [5] -62.6% | [6] -32.9% | [8] -93.1% | [9] -74.5% | [10] -80.5% | [11] -37.8% | [12] -72.7% | [14] -77.8% | [16] -95.1% | [17] -90.7% | [18] -84.3%
inactive: [1] 22.1% | [7] 22.8% | [13] 15.2% | [15] 15.6%

O=[N+]([O-])c1ccc(C(c2ccccc2)c2ccccc2)cc1
inactive: [1] 105% | [2] 91.9% | [3] 107% | [4] 86.3% | [5] 100% | [6] 98.7% | [7] 88.7% | [8] 104% | [9] 96.9% | [10] 105% | [11] 86.4% | [12] 84.4% | [13] 96.9% | [14] 102% | [15] 94.1% | [16] 96.7% | [17] 85.5% | [18] 69.7%
